Active and inactive are the calls of the source. Rule for the calls: active = hit-call score of the fitted dose curve at least 0.9, where 1 is the maximum; inactive = score below 0.9.
Experiment: ATG_RORE_CIS: Attagene CIS-FACTORIAL HepG2 Assay for human RAR-related Orphan Receptor Element (RORE) (AID 2282959)
Settings: HepG2 Attagene cis-factorial RORE reporter, mRNA; actives raise or lower the signal
Procedure, shortened: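 Fluorescence intensity of reporter-specific cDNA fragments, separated by capillary electrophoresis, gives the signal. Source: HepG2 liver cells transiently transfected with cis-element reporters and exposed 24 h; DMSO-normalized bidirectional fit.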

| SMILES | outcome | AC50 |
| --- | --- | --- |
| CCOc1ccccc1OCC | inactive | – |
| c1ccc2[nH]ccc2c1 | inactive | – |
| CC(=O)O[C@H](CC(=O)[O-])C[N+](C)(C)C | inactive | – |
| CCN(CC)c1ccc(C(=C2C=CC(=[N+](CC)CC)C=C2)c2ccc(S(=O)(=O)O)cc2S(=O)(=O)[O-])cc1 | inactive | – |
| CCCCCCCCCCCCCOS(=O)(=O)O | inactive | – |
| [Ca+2] | inactive | – |
| c1cc(C(c2ccc(OCC3CO3)cc2)c2ccc(OCC3CO3)cc2)ccc1OCC1CO1 (configuration not stated) | inactive | – |
| CCn1c2ccccc2c2cc(N)ccc21 | – | 67.9 µM (active) |
| C=C[C@@H](C)CCC=C(C)C | inactive | – |
| O=C(O)CN(CCN(CC(=O)O)CC(=O)O)CCN(CC(=O)O)CC(=O)O | inactive | – |
| COC(=O)OC | inactive | – |
| Cc1c(Cl)c(=O)oc2cc(O)ccc12 | inactive | – |
| O=Cc1ccc(F)cc1 | inactive | – |
| C=C(C)C(=O)O | inactive | – |
| CC(C)OP(=O)(CP(=O)(OC(C)C)OC(C)C)OC(C)C | inactive | – |
| CCCCOCCOCCOCCOCCO | inactive | – |
| COc1ccc(Nc2ccccc2)c(C)c1 | – | 51.5 µM (active) |
| CCCC(C)C=O (configuration not stated) | inactive | – |
| CC(=O)Nc1ccccc1O | inactive | – |
| COc1cc(C(C)(C)C)c(O)c(C(C)(C)C)c1 | inactive | – |
| CCCC(=O)C(C)=O | inactive | – |
| O=C(O)c1cn(C2CC2)c2cc(N3CCNCC3)c(F)cc2c1=O | inactive | – |
| Cc1ccc2ccccc2n1 | inactive | – |
| CC(C)=CCCC(C)=CCCC(C)=CCO | inactive | – |
| O=C(Nc1ccccc1)c1cc([N+](=O)[O-])ccc1Cl | inactive | – |
| N#Cc1ccccc1 | inactive | – |
| C[C@H]1C[C@@H]2[C@H]([C@@H](O)C[C@@]3(C)[C@H]2CC[C@]3(O)C(=O)CO)[C@@]2(C)C=CC(=O)C=C12 | inactive | – |
